Shown are actives, neighbours in structure and some others; about 0.45% of the full set was active somewhere.
FMDV Renilla: Primary qHTS Assay for Foot and Mouth Disease Virus Antivirals against NCGC Sytravon and CBC Compound Libraries: Renilla Luciferase Signal; FMDV replicon cells, Renilla luciferase signal; Potency, µM (titrated, usually from 57.5 µM), most hits filed as inhibitors; actives 0.32% (n = 120,000); AID 1745857, 2022; note: nearly all actives have a fitted effect of over 55% in size
FMDV FLuc: Primary qHTS Assay for Foot and Mouth Disease Virus Antivirals against NCGC Sytravon and CBC Compound Libraries: Firefly Luciferase Signal; FMDV antiviral cell assay, firefly luciferase signal; Potency, µM (top dose mostly 57.5 µM), hits mostly inhibitors; actives 0.23% (n = 120,000); AID 1745856, 2022; note: nearly all actives have a fitted effect of over 60% in size
Numbers stand for hits; - = inactive; ? = inconclusive; [ ] = remark or other dose. Calls come from the whole dose curve.

SMILES	FMDV Renilla	FMDV FLuc
O=C(Nc1cccnc1)C1=C(c2ccccc2)S(=O)(=O)CCO1	25µM	?
CC(C)CCC(=O)Nc1cccc(S(=O)(=O)NC(C)(C)C)c1	-	-
CC(Nc1oc(COc2ccccc2Cl)nc1C#N)c1ccccc1 (stereo not given)	-	-
O=C(CC1CCCCC1)Nc1nc(-c2c[nH]c3ccccc23)cs1	-	-
O=C1CN=C(c2ccccc2Cl)c2cc(Cl)ccc2N1Cc1cccc(Cl)c1	32µM	25µM
Cc1ccc(NC(=O)CN2C(=O)C3(SCC(=O)N3c3cccc(Cl)c3)c3ccccc32)cc1C (stereo not given)	13µM	?
COc1ccc(C(=O)/C=C/c2ccccc2OCC#N)c2ccccc12	25.1µM	?
CCCCCCSC1=C(C#N)C(c2ccc(C)cc2)CC(=O)N1 (stereo not given)	-	-
CC1(C)CC(=O)C2=C(C1)Nc1[nH]n(-c3ccccc3)c(=O)c1C2c1ccc(O)cc1 (stereo not given)	10µM	-
CC(C)=CCNc1ncnc2c1ncn2[C@@H]1O[C@H](CO)[C@@H](O)[C@H]1O	-	-[11.5 µM]
Cc1cc2c(cc1C)N(Cc1ccc(Cl)cc1)C1=NCCCN12	?	20µM
CC1CC(C)(C)C(CNC(=O)CCl)C1NC(=O)CCl (stereo not given)	?	-
COc1ccc(NC(=O)COc2ccccc2Cl)c2cccnc12	10µM	11µM
COc1cc(/C=C2\NC(=O)NC2=O)c(Br)cc1OCC(=O)O	-	-
O=C(Nc1nc(-c2cccc3ccccc23)cs1)c1cccs1	?	13µM
Cc1nc(C)c(-c2ccc(SCC(=O)Nc3ccc(Br)cc3)nn2)s1	2.8µM	?
O=[N+]([O-])c1ccc(NC(c2ccccc2)c2ccccn2)c2ccncc12 (stereo not given)	-	-
Cc1nc(N2CCC(C(=O)Nc3cccc(Br)c3)CC2)c2c(C)c(C)oc2n1	?	17.8µM
COC(=O)c1ccccc1NC(=O)CN1C(=O)CN=C(c2ccccc2Cl)c2cc(Cl)ccc21	-	-
COC(=O)c1ccc(Oc2c(C)oc3cc(OCc4ccc(F)cc4)ccc3c2=O)cc1	-	-
CC1(C)CC(=O)C2=C(C1)Nc1[nH]n(-c3ccccc3)c(=O)c1C2c1ccc(F)cc1 (stereo not given)	-	-
COc1ccccc1NC(=O)CSc1nc2ccsc2c(=O)n1C	22µM	22µM
Cc1cc(C)cc(-n2ccnc2SCC(=O)Nc2cccc3ccccc23)c1	-	-
O=C1C(=C(c2ccccc2)c2ccccc2)C(Cl)C(Cl)(Cl)c2ccccc21 (stereo not given)	11µM	?
COC(=O)C1(NC(=O)COc2cccc(F)c2)CCCCC1	-	-
SMILES	FMDV Renilla	FMDV FLuc
COc1ccc(-c2nc(CSCC(=O)Nc3cccc(F)c3)co2)cc1	-	-
Cc1ccccc1C(=O)N1CCCC(c2nc3ccccc3[nH]2)C1 (stereo not given)	-	-
CC(C)c1ccc(C(=O)COC(=O)c2ccc(N3CCOCC3)nc2)cc1	-	-
C=CCN1C(=O)c2ccccc2N2C(=O)CCC12C(=O)OCc1cc(=O)oc2cc(C)c(C)cc12 (stereo not given)	-	-
COc1ccc(C(=O)/C=C/c2cc(C)ccc2C)cc1OC	-	-
COc1ccc2oc(=O)cc(CN(C)Cc3ccc(C)cc3)c2c1	35.5µM	?
O=C1CCCc2c(O)cccc21	-	-[11.5 µM]
CCNC(=O)NC(=O)CN(Cc1ccc(C)cc1)C1CC1	-	-
CCn1c(SCC(=O)Nc2ccccc2C(=O)OC)nc2ccsc2c1=O	-	-
CCOC(=O)c1cnc2c(C)cc(C)cc2c1Nc1ccc(O)cc1	-	-
Cc1cc(=O)oc2cc(OCC(=O)NCCN(C)C)c(Cl)cc12	-	-
O=C(Nc1ccccc1Br)C1=C(c2ccccc2)S(=O)(=O)CCO1	?	-
Clc1ccc(-n2ncc3c(NC4CCCCCCCCCCC4)ncnc32)cc1	-	-
CC(=O)Nc1ccc(S(=O)(=O)N2CCC(NC(=O)CC(C)(C)C)CC2)cc1	-	-
CN(C)CCCNC(=O)c1cc(-c2ccccc2)nc2ccccc12	-	-
CC1CCCCC1NC(=S)Nc1cccc2cnccc12 (stereo not given)	?	14µM
CCc1ccccc1NC(=O)c1ccc2ccccc2n1	-	-
O=S1(=O)C[C@H](N2CCN(c3ncccn3)CC2)[C@@H](S(=O)(=O)c2ccccc2)C1	-	-
CCc1noc(COc2ccc3c(CC)cc(=O)oc3c2)n1	-	-
CCc1ccc(CN2CCc3nc(N4CCN(c5ccccc5F)CC4)ncc3C2)cc1	-	-
CC(=O)Nc1ccc(-c2csc(NC3CC3)n2)cc1	-	-
CCNC(=O)CN1CCN(C(C(=O)O)c2c[nH]c3ccc(Cl)cc23)CC1 (stereo not given)	-	-
CCCCc1ccc(NC(=O)COc2cccc3c(=O)n(C)ccc23)cc1	8.91µM	?
CCCc1cc(=O)[nH]c(SC(C)C(=O)NC(=O)NC2CCCCC2)n1 (stereo not given)	?	10µM
COc1cc(/C=C(/C#N)C(=O)Nc2cccc(C(F)(F)F)c2)ccc1OC(F)F	-	-
SMILES	FMDV Renilla	FMDV FLuc
CCCCN1C(=O)C(NC(=O)c2ccc(C(C)(C)C)cc2)(C(F)(F)F)C(C(C)=O)=C1C (stereo not given)	-	-
COc1ccc(-c2c(C)oc3cc(OCC(=O)OC(C)(C)C)ccc3c2=O)cc1OC	?	28µM
CCOc1ccc(-c2cc(C(=O)O)c3ccccc3n2)cc1OCC	20µM	-
CC(=O)c1cn(CCOc2ccccc2F)c2ccccc12	8.9µM	?
Cc1c(C(=O)N2CCCC2)c(S(=O)(=O)N2c3ccccc3CC2C)c(C)n1C (stereo not given)	-	-
CCc1ccccc1Nc1nn2c(=O)c3ccc(C(=O)NC(C)c4ccccc4)cc3nc2s1 (stereo not given)	?	11.2µM
CC(C)NC(=O)/C(C#N)=C\c1ccc(O)cc1	-	-
Cc1ccc(NC(=O)c2ccc3c(c2)NC(=O)c2ccccc2S3)cc1	6.3µM	?
COc1ccc(NS(=O)(=O)c2ccc(-c3cnc(C4CC4)o3)cc2)cc1OC	-	8.9µM
Oc1ccc2c(c1)OCCOCCOc1cc(O)ccc1OCCO2	-	-
Cn1nnnc1SCC(=O)N1N=C(c2cc3ccccc3o2)CC1c1ccco1 (stereo not given)	-	-
Cn1nc(CC(=O)NCc2ccc(F)cc2)c2ccccc2c1=O	?	-
CCCNC(=O)C(C)Sc1nc(CCC)cc(=O)[nH]1 (stereo not given)	-	-
CN(C)c1cccc(C(=O)NNC(=O)c2ccc(Cl)cc2)c1	-	-
CCCN(CC)c1ccc(/C=N/NC(=S)Nc2cccc(C)c2)cc1	-	-
Cc1ccc(OCC(=O)N2CCN(c3cc(=O)n4nc(-c5ccccc5)sc4n3)CC2)c(C)c1	-	-
COc1ccc2c(C)c(CCC(=O)NCc3ccc(S(=O)(=O)N(C)C)cc3)c(=O)oc2c1	-	-
C[N+]1(CCCCCCCCCCCCCO)CCCC1	20µM	?
CC(C)(C)c1ccc2c(c1)OCCOCCOCCOc1cc(C(C)(C)C)ccc1OCCOCCOCCO2	28µM	?
Cc1ccc(-c2c3c(=O)n(C)c(=O)n(C)c3c3n2CCOC3c2coc3ccccc3c2=O)cc1 (stereo not given)	-	-
CC(=O)c1c(C)[nH]c(C(=O)Cn2cnc3c2c(=O)n(C)c(=O)n3C)c1C	-	-
O=C(CCc1ccccc1)NC1CCN(c2ccccc2S(=O)(=O)C(F)(F)F)CC1	?	-
